Assay results published in PubChem BioAssay AID488969 (Vanderbilt High Throughput Screening Facility, 2010).
Values joined by “and” are separate entries in the source; they are usually repeats but may differ in a detail not shown here. Equal values may be shown once. In all, about 110,000 compounds were measured (“z-score”: median about -0.1, highest 2% from about 2 on). For the sample, the highest values were picked, then their nearest neighbours and some compounds at random. Active and inactive are the calls of the source.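 The calls were made as follows: active = z-score in the third read window above 3 or below -3; inactive = the rest.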

Biological target: Metabotropic glutamate receptor 8 (Rattus norvegicus) (UniProt P70579)
Assay: rat mGluR8 modulators via GIRK flux, primary screen, cell-based, thallium flux, HTS (AID 488969)
Conditions: HEK293 rat mGluR8, GIRK (G protein-gated inwardly rectifying potassium channel) thallium flux, FluoZin2; at 10 µM; stronger effect = higher value; submaximal glutamate (EC20) added with thallium

Metabotropic glutamate receptor 8 (Rattus norvegicus), sequence (P70579 whole entry, looked up): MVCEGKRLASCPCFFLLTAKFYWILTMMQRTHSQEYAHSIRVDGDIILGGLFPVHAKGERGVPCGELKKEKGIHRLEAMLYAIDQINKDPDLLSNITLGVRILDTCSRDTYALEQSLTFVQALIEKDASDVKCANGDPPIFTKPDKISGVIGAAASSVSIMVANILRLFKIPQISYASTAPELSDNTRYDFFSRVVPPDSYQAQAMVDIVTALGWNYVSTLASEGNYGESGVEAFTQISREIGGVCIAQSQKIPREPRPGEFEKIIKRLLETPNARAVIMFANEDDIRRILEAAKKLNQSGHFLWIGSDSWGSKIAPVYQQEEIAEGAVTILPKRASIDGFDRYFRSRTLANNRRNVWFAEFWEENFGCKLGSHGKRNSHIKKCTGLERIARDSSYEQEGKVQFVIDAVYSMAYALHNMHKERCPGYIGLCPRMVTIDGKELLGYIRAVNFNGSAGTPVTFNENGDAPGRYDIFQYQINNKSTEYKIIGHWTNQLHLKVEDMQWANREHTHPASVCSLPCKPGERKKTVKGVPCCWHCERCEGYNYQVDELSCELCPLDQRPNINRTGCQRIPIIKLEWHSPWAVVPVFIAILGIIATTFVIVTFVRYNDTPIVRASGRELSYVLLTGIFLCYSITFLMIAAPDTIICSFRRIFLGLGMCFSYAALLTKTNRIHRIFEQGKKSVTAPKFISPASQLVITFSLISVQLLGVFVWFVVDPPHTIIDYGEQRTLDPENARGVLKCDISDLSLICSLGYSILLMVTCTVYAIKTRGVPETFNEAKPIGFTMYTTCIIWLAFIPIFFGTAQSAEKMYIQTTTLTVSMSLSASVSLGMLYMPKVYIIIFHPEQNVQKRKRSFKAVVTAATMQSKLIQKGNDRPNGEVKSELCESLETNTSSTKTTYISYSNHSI

| Compound | z-score |
| --- | --- |
| Cn1c(C(=O)NCCCN2CCc3ccccc3C2)cc2c(=O)n(C)c3ccccc3c21 | 0.807 |
| Nc1ccc(-n2cnc3cc([N+](=O)[O-])ccc32)cc1 | -0.118 |
| CCOc1cc(N2CCOCC2)c(OCC)cc1NC(=O)COC(=O)c1cccc2ccccc12 | -0.0215 |
| Cc1ccc(C(=O)COC(=O)c2n[nH]c(=O)c3ccccc23)cc1 | -0.454 |
| S=C(Nc1ccccc1)Nc1cc(Cl)ccc1Oc1ccccc1 | 3.43 (active) |
| CC(C)NC(=O)/C(=N\O)c1ccccc1 | 0.0549 |
| CN1CCN(S(=O)(=O)c2cccc(S(=O)(=O)c3ccc(Cl)c(Cl)c3)c2)CC1 | 1.26 |
| Cc1ccccc1NC(=O)CSc1nc(COc2ccccc2)nc2ccccc12 | 0.264 |
| Cc1cccc(NS(=O)(=O)c2cc(C(=O)N3CCc4ccccc4C3)ccc2Cl)c1C | -0.467 |
| CCN1C(=O)CC(N2CCC(Cc3ccccc3)CC2)C1=O (centres undefined) | -0.239 |
| O=C(Nc1nnc(-c2ccccc2)o1)c1cc(Cl)sc1Cl | 11.3 (active) |
| O=C(N/N=C1\CCCc2ccccc21)c1ccc([N+](=O)[O-])cc1 | 1.47 |
| CCN(CC)CC(O)COc1ccc2c(c1)OCO2 (centres undefined) | -0.199 |
| COc1cccc(C(=O)N2N=C(c3cccc(OC)c3)CC2(O)C(F)(F)F)c1 (centres undefined) | 0.00352 |
| CCCNC(=O)C(NS(=O)(=O)c1cccc2nsnc12)c1ccccc1 (centres undefined) | -0.0978 |
| COC(=O)c1c(N)c(C#N)c(C)n1-c1ccccc1 | -0.272 |
| CCCC(=O)N1CC(=O)Nc2ccc(F)cc2C1c1ccccc1 (centres undefined) | -0.534 |
| CCCn1c(SCC(=O)N2CCCc3ccccc32)nnc1-c1ccccn1 | -0.0622 |
| CCOc1c2ccc(C(=O)NCCc3ccc(C)cc3)cc2nn1CC | -0.287 |
| O=C(NCc1ccc(Cl)cc1Cl)C(=O)N1CCCCC1 | 0.112 |

| Compound | z-score |
| --- | --- |
| Cc1ccc(-c2ccc(C(=O)O)[nH]2)cc1 | 2.4 |
| Cc1cccc(-n2c(SCC(=O)Nc3ncc(Cl)cc3Cl)nc3ccccc32)c1 | -0.585 |
| Cc1ccc(NC(=O)c2ccc(OC(=O)COc3ccc(Cl)cc3C)cc2)cc1 | -0.069 |
| CCOC(=O)c1cc2c(nc1N)CC(C)(CC)OC2 (centres undefined) | -0.0521 |
| O=C(NCc1cccs1)c1cccnc1Cl | -0.317 |
| CC(NC(=O)C1CCN(S(=O)(=O)c2cc([N+](=O)[O-])ccc2Cl)CC1)c1ccccc1 (centres undefined) | -0.238 |
| C=CCn1c(SCC(=O)Nc2sccc2C(N)=O)nc2sc(CC)cc2c1=O | -1.15 |
| Cc1cc(C)c2nc(SCC(=O)N3CC(=O)Nc4ccccc43)c(C#N)cc2c1 | -0.188 |
| Cc1cc(C)cc(NS(=O)(=O)c2ccc(NC(=S)NC(=O)c3ccc(Br)o3)cc2)c1 | 2.18 |
| CCCCNC(=O)C1CCCNC1=O (centres undefined) | 0.0768 |
| CCOC(=O)C1=C(C)NC(=O)NC1c1cccc(O)c1 (centres undefined) | -0.126 |
| COc1ccc(S(=O)(=O)N(CC(=O)N2CCN(C)CC2)c2ccc(C)cc2)cc1OC | 0.277 |
| CCN(CC)S(=O)(=O)c1ccc(/C=C/C(=O)Nc2ccc(F)c(F)c2F)cc1 | -0.0872 |
| O=C(Nc1cccnc1)C(Cc1ccccc1)n1cccc1 (centres undefined) | 0.0231 |
| Cc1ccc(C)c(OCC(=O)Nc2nc3ccc([N+](=O)[O-])cc3s2)c1 | 0.0186 |
| CCOC(=O)C1C(=O)OC2(CCCCC2)C1C(=O)OCC (centres undefined) | 0.124 |
| CCOC(=O)c1c(C)[nH]c(=S)c(C#N)c1-c1ccc(OC)cc1 | 0.501 |
| CCOC(=O)C1=NN(C(=O)c2ccco2)C2(CC2)C1 | -0.239 |
| CCN(c1ccccc1)S(=O)(=O)c1cc(C(=O)Nc2ccccc2Cl)ccc1F | 2.19 |
| CC1(C)CC(=O)CC(=Nc2ccc(C(=O)O)cc2)C1 | 2.15 |

| Compound | z-score |
| --- | --- |
| N#C/C(=C(/O)COC(=O)Cc1c[nH]c2ccccc12)c1nc2ccccc2[nH]1 | -0.819 |
| O=C(CSc1nc2nc3c(cc2c(=O)n1-c1ccccc1)CCCC3)Nc1ccccc1 | -0.468 |
| S=C(NCc1ccccc1)NCc1ccccc1 | 0.346 |
| CCN(C(=O)c1ccco1)c1nc(CC(=O)Nc2ccc(Cl)cc2)cs1 | -0.635 |
| O=C(NCCN1CCN(Cc2ccccc2)CC1)c1cc2c(=O)[nH]c3ccccc3c2s1 | 2.15 |
| CCc1nnc(NC(=O)c2ccc(S(=O)(=O)N3CCCc4ccccc43)cc2)o1 | 0.372 |
| Clc1ccc(Cc2ccc(Cl)nn2)c(Cl)c1 | -0.119 |
| C=CCNC(=O)/C(=C\c1ccc2c(c1)OCO2)NC(=O)c1ccc(Br)cc1 | -0.116 |
| CC(C)(C)C1CCc2c(C(=O)N/N=C/c3cccs3)csc2C1 (centres undefined) | 3.34 (active) |
| CCCCC1S/C(=N/N=C/c2ccc(OC)cc2)N(Cc2ccc(OC)cc2)C1=O (centres undefined) | -0.524 |
| O=C(Nc1ccc2c(c1)OCCO2)C1CCC1 | 0.045 |
| O=C(CC(=O)Nc1ccccn1)Nc1ccccn1 | 4.08 (active) |
| CSC1=NSC2=NC(=O)/C(=C/c3coc4ccc(O)cc4c3=O)C(=N)N12 | -0.47 |
| COc1ccc(NC(=S)N2CCC(N(C)CCN3CCOCC3)CC2)cc1Cl | -0.269 |
| CC(/C=C\c1cccnc1)=C/C(=O)O | -0.175 and 6.26 (active) |
| COC(=O)N/N=C1\CCCc2ccccc21 | -0.137 |
| CCOC(=O)CNC(=O)CSc1nc(N(C)C)nc(N2CCOCC2)n1 | -0.116 |
| CCOc1cc(C2NN=C(c3ccccc3)S2)ccc1OCc1ccccc1Cl (centres undefined) | 0.78 |
| CCOC(=O)C1=C(NC(=S)NC(=O)c2ccccc2)c2ccccc2CC1C(C)C (centres undefined) | 3.46 (active) |
